# Reference: ChEMBL document CHEMBL3988442, “University of Dundee, Small-Polar-MMV Screening Library” (2021)
# The whole screen tested about 48,000 compounds, of which about 13,000 (27%) showed an effect of 50% or more. The list shows a part of the results.
# Tested on: Wolbachia pipientis
# Assay: Anti-Wolbachia Cell-Based Screen
# Format: functional
# Set-up: scale not given: in the data most compounds retested in dose-response had high values
# Conditions: 5 µM
row,Structure (SMILES),Percent Effect
1,O=C(C1COCCO1)N1CCN(Cc2ccc3c(c2)CCO3)CC1 (stereo not drawn),2.717%
2,CSc1cc2c(cc1NC(=O)N(C)Cc1ccncc1)OCCO2,-3.541%
3,CN1CC(=O)N(c2ccccc2)CC12CCN(S(C)(=O)=O)C2.O=C(O)C(F)(F)F (stereo not drawn),10.77%
4,CN(C)CC1CN(C(=O)NCc2ccccc2)Cc2nccn2C1.O=C(O)C(F)(F)F (stereo not drawn),-13.89%
5,CCOc1cc(C)nc(N2CCN(C(=O)c3ccnn3C)CC2)n1,4.776%
6,O=C(COc1ccccc1)N1CCC[C@]2(C[C@@H](OCC3CC3)CO2)C1,18.43%
7,Cc1csc(CNC(=O)Nc2cc(C(F)(F)F)c[nH]c2=O)n1,-4.751%
8,Cc1cnn(CC2CCCN2Cc2nnc(C)o2)c1 (stereo not drawn),108.8%
9,CSC(C)Cc1c(-c2ccccc2)ncn1CCCNc1cccnc1 (stereo not drawn),-5.851%
10,CCc1nccn1C1CCCN(C(=O)Cc2cn3ccsc3n2)C1 (stereo not drawn),106.2%
11,CS(=O)(=O)N1CCC2(CN(C(=O)c3cccnc3)C2)C1.O=C(O)C(F)(F)F,-8.829%
12,Cc1ccc(-c2ccnc(N3CCC4(CC3)CNC(=O)O4)n2)c(C)n1,5.789%
13,Cc1[nH]ccc1C(=O)N(C)C1CC(=O)N(Cc2ccccc2)C1=O (stereo not drawn),-3.858%
14,CC(CN1CCCCCC1)NCc1nncn1C1CCCCC1 (stereo not drawn),-0.3524%
15,Cc1ccc(CN2CC[C@@H](NS(C)(=O)=O)[C@@H]2Cc2ccncc2)o1.O=C(O)C(F)(F)F.O=C(O)C(F)(F)F,0.02145%
16,Nc1cccc(C2CN(C(=O)CN3CCOCC3)CCO2)n1 (stereo not drawn),104.8%
17,CCOc1ccccc1C(CC(=O)N(C)C)NC(C)=O (stereo not drawn),-2.972%
18,CCc1nnc2n1CCN(C(=O)CN(CC)CC)C2,97.7%
19,O=C(C1CCOCC1)N1C[C@@H](F)[C@@H](OCc2nc3cc(F)ccc3[nH]2)C1,-12.95%
20,CC1(C(=O)N2CCOCC2)CN(Cc2cccnc2)CCO1 (stereo not drawn),65.44%
21,CC(=O)NCc1ccc(C(=O)N2CCCc3c(F)ccc(C)c32)cc1,-14.03%
22,Cc1ncccc1OC1(C(=O)NCCC2CCCN2C)CCNCC1 (stereo not drawn),17.07%
23,Cl.Cl.Cn1cnc2c(-c3cccnc3)nc(C3CCNCC3)cc21,-57.7%
24,CCn1nc2c(cc1=O)CN(Cc1nc3ccccc3c(=O)[nH]1)CC2,-16.27%
25,CC1(Cc2ccc(F)cc2)Cc2cc(C(=O)NCCO)ccc2O1 (stereo not drawn),96.1%

row,Structure (SMILES),Percent Effect
1,COc1cc(Cl)c(C)cc1NC(=O)CCNc1ccc(C#N)cn1,-3.637%
2,CCN(C)S(=O)(=O)N1CCCC1CC(=O)c1cccs1 (stereo not drawn),13.08%
3,CNS(=O)(=O)CCNc1cc(C)nc2cc(C)nn12,-6.261%
4,O[C@@H]1Cc2ccccc2[C@@H]1Nc1ncccc1F,-3.78%
5,Cc1ccc(-c2nc(CN3CCn4c(nnc4C4CC4)C3)co2)cc1,-3.724%
6,Cc1nc(CN2CCOC(c3ccc(Cl)cc3)C2)oc1C (stereo not drawn),-15.43%
7,Cc1csc(C2CCCN(C(=O)c3cnn4ccc(C)nc34)C2)n1 (stereo not drawn),-3.808%
8,Oc1cc(CN2CCCCC2c2cccnc2)nc2c(F)cccc12 (stereo not drawn),-16.88%
9,Cc1nn(C)c(C)c1C1CCCN1C(=O)Cc1cn2ccsc2n1 (stereo not drawn),10.74%
10,COCCN(CCOC)c1nc2c(s1)c(C)nn2C,0.9407%
11,COCCN1C(=O)CO[C@H]2CN(Cc3ccccc3OC)C[C@H]21,-3.474%
12,CC1CCN(C(=O)C2CCN(S(C)(=O)=O)CC2)c2ccccc21 (stereo not drawn),3.869%
13,COCCCN1CC2(CCN(C(=O)Cc3csc(C)n3)CC2)CC1=O,-10.63%
14,Cc1noc(CNc2cccc(C(=O)N3CCCC(O)C3)c2)n1 (stereo not drawn),7.269%
15,COc1ccc(S(=O)(=O)Nc2cccnc2-n2cncn2)cc1C,-1.49%
16,OCc1csc(N2CCCC(COc3cccc(F)c3)C2)n1 (stereo not drawn),96.77%
17,CCOCCN1CCN(Cc2nnc(-c3occc3C)o2)CC1CC (stereo not drawn),4.766%
18,CCn1c(CN(C)C)nnc1C1CCN(Cc2ccc(Cl)cc2)CC1,-12.39%
19,CCn1nc(C)c(CNC(=O)NCC(C)(O)c2ccsc2)c1C (stereo not drawn),-9.413%
20,CC(=O)N(C/C=C/c1ccccc1)CCO,-9.29%
21,Cc1[nH]nc(CCC(=O)N2CCc3c(nc[nH]c3=O)C2)c1C,104.7%
22,CCc1c(C(=O)Nc2ccc(F)c(C(=O)NC)c2)cnn1CC(C)C,115.2%
23,CCn1nc(CC(C)C)cc1C(=O)N1CCCOC(CN2CCCC2)C1 (stereo not drawn),12.35%
24,CN1CCC2(CC1)CCN(C(=O)c1onc3ccccc13)C2,92.75%
25,COc1ccc2c(c1)CC(C1CCOCC1)N(C(=O)c1ccn(C)n1)C2 (stereo not drawn),107.8%

row,Structure (SMILES),Percent Effect
1,CC(CNC(=O)N1CCS(=O)(=O)CC1)Cc1cccs1 (stereo not drawn),21.62%
2,Cc1noc(-c2cnc(NC(C)C)nc2-c2ccco2)c1C,118.1%
3,COc1ccccc1CC(=O)NS(=O)(=O)c1ccc(C#N)cc1,90.41%
4,Cc1cnn(CC2CCCN2C(=O)Cc2n[nH]c3ccccc23)c1 (stereo not drawn),2.79%
5,Cc1nc(C)n(CC2CCCN(Cc3nc(C)c(C)o3)C2)n1 (stereo not drawn),2.327%
6,CS(=O)(=O)N1CCCCC12CCN(C(=O)c1ccccc1)C2 (stereo not drawn),-1.645%
7,Cc1cc(NC(=O)Cc2ccccc2O)c[nH]c1=O,7.885%
8,CC(c1nc(C2CC2)no1)N1CCN(CCN2CCCC2=O)CC1 (stereo not drawn),130.5%
9,CC(C(=O)NCC1(c2cccc(Br)c2)CCC1)S(C)(=O)=O (stereo not drawn),-10.98%
10,COCC(C)NC(=O)c1nnn(-c2ccc(F)cc2)n1 (stereo not drawn),-1.834%
11,Cc1ccccc1C(=O)CN1C(=O)c2ccccc2CS1(=O)=O,-19.77%
12,Cc1ccc(C2(CN3CCN(Cc4cncn4C)CC3)CC2)cc1.Cl,158.8%
13,Cc1cc(C)n(C2CN(c3nc(-c4ccncc4)nc4c3CCC4)C2)n1,-1.448%
14,CN(Cc1ccco1)C[C@H]1OC[C@@H]2CCN(Cc3cccs3)C[C@@H]21.O=C(O)C(F)(F)F.O=C(O)C(F)(F)F,-12.79%
15,NC(=O)CN1CCC(C(=O)NCc2ccc3nonc3c2)CC1,-14.82%
16,Cc1ccc2c(n1)N(CCn1cccn1)CCN(C1CCOCC1)C2.O=C(O)C(F)(F)F.O=C(O)C(F)(F)F,93.94%
17,CN(CC(=O)NCC(C)(C)c1ccc2c(c1)OCO2)c1cnccn1,-4.592%
18,CCNC(=O)NC[C@H]1COCc2nc3cc(C)ccc3n21,-20.29%
19,Cc1noc([C@@]23CCO[C@@H]2CCN(C(=O)c2ccsc2)C3)n1,10.18%
20,CNC(=O)c1cc(C2CCCN2)n[nH]1.Cl (stereo not drawn),155.4%
21,CC(C)CN1C[C@@H]2CN(C(=O)c3cccn3C)C[C@@H]2C1=O,-8.322%
22,O=S1(=O)COCCN1Cc1ccc(Cl)c(Cl)c1,174.3%
23,Cc1cccc(CN2CCCC2c2cccc(CCC(=O)O)n2)c1 (stereo not drawn),96.42%
24,Cc1cc(NCC(=O)N(C)C)c(C(N)=O)cc1F,4.75%
25,O=C(NCC1CC1)c1ccc(NC(=O)c2ccco2)cc1,109.6%

row,Structure (SMILES),Percent Effect
1,CCCc1noc(CN2CCOCC2C)n1 (stereo not drawn),76.64%
2,CC(C)OCCn1nnnc1Cc1ccc(Br)cc1,-13.25%
3,Cc1ccc(C(C)(C)CNC(=O)NC(C)Cn2cncn2)cc1 (stereo not drawn),14.21%
4,CC(C)c1nc(C2CCCN2CC(=O)Nc2nncs2)no1 (stereo not drawn),-0.6487%
5,CC(C)NC(=O)c1cc(-c2ccc(S(C)(=O)=O)cc2)nc2c1cnn2C,95.41%
6,COc1ccc(Br)c(C(=O)N2CCCC(c3nc(C)no3)C2)c1 (stereo not drawn),-8.45%
7,O=C(C1CCS(=O)(=O)CC1)N1C[C@H]2CC[C@@H]1CN(Cc1ccccc1)C2,-12.98%
8,O=C1COc2c(cccc2C(=O)N2CCCC2Cn2cccn2)N1 (stereo not drawn),-10.2%
9,CN(Cc1nnc2ccccn12)C(=O)CCNC(=O)C(C)(C)C,7.202%
10,CC(C)N1CCC(Cc2cc(-c3cccc(C(=O)O)c3)ncn2)C1 (stereo not drawn),-6.349%
11,Cc1cccnc1CN1CCC(c2nnc(Cn3cccn3)n2C)CC1,7.8%
12,NC(=O)COc1ccc(CN2CCNC(C(=O)NC3CC3)C2)cc1Cl (stereo not drawn),-45.28%
13,Cc1nc2ccnn2c(C)c1CCC(=O)N1CCC(C(N)=O)CC1,1.242%
14,NC(=O)c1ccccc1-n1cc(-c2cccc(C(=O)O)c2)cn1,8.053%
15,CN(c1ccc(C(N)=O)nn1)C1CCC1,4.967%
16,OCC1CCCCN1Cc1nc(Cc2ccccc2)no1 (stereo not drawn),15.34%
17,CC(OCc1ccccc1)C(=O)NCc1ccc(N(C)C)cc1 (stereo not drawn),130.9%
18,Cc1ccoc1C(=O)N1CC[C@@]2(C[C@H](NS(C)(=O)=O)CCO2)C1,-10.72%
19,N#Cc1c(F)cccc1NCCCOCC1CCOCC1,-8.528%
20,Cc1nn(C)c2nc(-c3ccccn3)nc(NCCC3CCCN3C)c12 (stereo not drawn),-7.173%
21,CC(C)c1nsc(N2CCn3c(nnc3C(F)(F)F)C2)n1,-8.607%
22,COc1cc(C(F)(F)F)sc1C(=O)O,103.8%
23,CC(=O)Nc1ccc(-n2ccc3nc(N4CCCC4)ncc3c2=O)cc1,4.031%
